# Screening results: PubChem BioAssay, Buhrlage Lab, Dana-Farber Cancer Institute and Novartis Institutes for BioMedical Research (Cambridge, Mass)
# Only some compounds are listed: those with a hit (about 14% of all), similar ones and a draw of the others.
# USP28 block = inhibitors of human USP28 deubiquitinase; Q96RU2; AID 1645857; purified USP28, Ub-rhodamine cleavage fluorescence, 30 min; inhibition, % at 25 µM; hit rate 3% among 47,000
# USP8 block = human USP8 deubiquitinase inhibition; P40818; purified USP8, Ub-rhodamine cleavage fluorescence, 30 min; inhibition, % at 20 µM; hit rate 4.2% among 47,000
# USP17 block = human USP17-like deubiquitinase inhibition | A8MUK1 | purified USP17, Ub-rhodamine cleavage fluorescence, 3 h | hit rate 6.5% among 47,000 | AID 1645855 | inhibition, % at 50 µM
# Target sequence (A8MUK1 whole entry, looked up): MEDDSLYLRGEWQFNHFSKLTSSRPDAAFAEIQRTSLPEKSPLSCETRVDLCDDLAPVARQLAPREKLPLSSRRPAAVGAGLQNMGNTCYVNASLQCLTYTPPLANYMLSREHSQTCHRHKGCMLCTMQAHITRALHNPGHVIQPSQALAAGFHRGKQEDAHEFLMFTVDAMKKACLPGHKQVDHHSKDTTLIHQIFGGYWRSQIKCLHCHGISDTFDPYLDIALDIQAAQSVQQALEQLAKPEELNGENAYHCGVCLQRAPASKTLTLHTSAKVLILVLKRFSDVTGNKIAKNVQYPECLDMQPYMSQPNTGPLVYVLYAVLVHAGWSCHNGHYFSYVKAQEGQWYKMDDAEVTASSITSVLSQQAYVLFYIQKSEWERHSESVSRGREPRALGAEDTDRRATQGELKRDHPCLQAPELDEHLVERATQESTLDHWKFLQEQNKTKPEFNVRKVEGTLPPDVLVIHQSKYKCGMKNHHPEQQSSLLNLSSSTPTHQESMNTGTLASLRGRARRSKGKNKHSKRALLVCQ
# USP30 block = blocks human USP30 ubiquitin-rhodamine cleavage; hit rate 5.3% among 47,000; AID 1645860; purified USP30, Ub-rhodamine cleavage fluorescence; inhibition, % at 25 µM
# Hits are given with their value; i = inactive; nt = no result given. Cut-off read from the data, not from the text of the source: active = inhibition above about 30%; inactive = the rest.
SMILES,USP28 block,USP8 block,USP17 block,USP30 block
O=c1[nH]c2ccccc2c(=O)n1CCc1nc(-c2ccc(F)cc2)no1,i,i,36,i
CN(CC1CCCO1)C1CCN(C(=O)CNC(=O)/C=C/c2ccc(Cl)cc2)CC1 (stereo not given),i,i,i,i
CC(=O)c1cccc(NC(=O)c2sc(-c3ccccc3)nc2C)c1,33,i,i,i
Cc1ccc(CNC(=O)N2CCC(c3nc(C(=O)N(C)C)c(C)o3)CC2)cc1,i,i,i,31.0
Cc1ccc(C(=O)N2CCN(c3nc4ccncc4n(C)c3=O)CC2)s1,i,i,i,i
CC1(CN(Cc2ccccc2)C(=O)C2CCC2)CCOCC1,i,i,i,i
COc1ccc(NC(=O)c2nnn(-c3cccc(C)c3)c2C)cc1,59,i,i,i
COc1ccc(NC(=O)Cc2noc3ccc(C)cc23)cc1,i,i,i,i
O=C(CSc1nnc(NC(=O)c2ccc([N+](=O)[O-])cc2)s1)Nc1ccc(Br)cc1,i,i,i,33
Cc1cc(Nc2ccccc2)n2nc(-c3cccnc3)nc2n1,i,i,i,i
COc1ccccc1NC(=O)CSc1nnc(-c2ccccn2)n1-c1cc(C)cc(C)c1,i,i,34,i
CC(C)CCn1c(=O)c2ccccc2n2c(CCC(=O)N3CCC(Cc4ccccc4)CC3)nnc12,i,i,i,i
CCCCNc1ccccc1C(=O)OCc1nnc(-c2cc(-c3ccc(OC)c(OC)c3)nc3ccccc23)o1,i,72,i,i
Cc1ccc(-c2ncc(NC(=O)COc3cccc(C)c3)cn2)cc1,i,30,i,i
N#Cc1c(-c2ccc(Cl)cc2)ccn2nc(-c3ccco3)nc12,i,48,i,i
Cc1ccc(NC(=O)Cn2cnc3c(c(C)c(C)n3-c3ccccc3)c2=O)c(C)c1,i,i,i,i
Cc1c(Cl)cccc1NC(=O)c1ccc(N2CCCC2)nn1,i,i,55.7,61.2
COc1ccc(-c2cc(-c3ccc(F)cc3)[nH]c(=O)c2C#N)cc1,i,58.2,nt,79.0
O=C1CC(O)C(O)c2cccc(O)c21 (stereo not given),34,76,90,i
COc1ccc(Sc2nc3ccccc3n3cnnc23)cc1,i,79,i,i
COc1ccc(NC(=O)c2ccc3ccnc(N4CCN(c5ccc(OC)cc5)CC4)c3c2)cc1,i,i,47,i
O=C(NCc1ccc(F)cc1)N1CCC2(C1)Nc1cccnc1NC2=NCc1ccccc1 (stereo not given),i,i,i,i
Cc1cc(NC(=O)Cn2cnc3c(oc4ccccc43)c2=O)no1,nt,i,71.6,nt
O=C1[C@H]2Cc3c([nH]c4ccccc34)CN2C(=O)CN1C1CCCCC1,i,i,i,i
Cn1c(NC(=O)c2ccc(Cl)cc2)c(-c2ccccn2)c(=O)c2ccccc21,i,43,i,i
SMILES,USP28 block,USP8 block,USP17 block,USP30 block
CCOc1ccc(NC(=O)CSc2nc3ncc(Br)cc3[nH]2)cc1,i,i,i,i
Cc1ccc(NC(=O)Cc2nnc3cc(-c4nc(C)no4)ccn23)cc1,42,62,i,69
CCOc1ccc(Br)c(CC2C(=O)Nc3ccccc32)c1 (stereo not given),i,i,i,i
COc1ccc(-c2nc(Cn3ccnc3)no2)cc1,i,i,i,i
COc1ccc(CCNC(=O)[C@H](C)NC(=O)c2cc3c([nH]c4ccccc43)c(C)n2)cc1,i,i,34,i
CN(C)S(=O)(=O)c1ccc(N(C(=O)c2cnccn2)C(C(=O)NC2CCCCC2)c2ccccc2)cc1 (stereo not given),i,i,i,i
COc1cc(NC(=O)C2C3C=CC(O3)C2C(=O)O)c(OC)cc1Cl (stereo not given),i,i,i,i
N#Cc1c2n(c(=O)n(CCOc3ccccc3F)c1=O)CCC2,i,33,i,i
Cc1ccc(CN2C(=O)COc3ccccc3C2=O)cc1,39,i,i,i
Nc1c(Cl)cc(Cl)cc1C(=O)OCC(=O)N1CCCCCC1,i,i,i,i
CCCn1nnc2cc(S(=O)(=O)N3CCCC(C(=O)NCCc4ccco4)C3)ccc21 (stereo not given),i,i,39.3,i
Cc1nc2c(NC(=O)NCc3ccccc3)cccn2n1,i,i,i,i
CC(C)Oc1ccc(C(=O)OCC(=O)Nc2ccc(Oc3ccccc3)cc2)cc1,i,i,i,i
O=C(Nc1ccccc1Oc1ccccc1)C(c1ccccc1)c1ccccc1,i,i,i,37
CCN1C[C@H]2C3(CCN(C(=O)Cc4ccccc4)CC3)CC[C@@]2(C(=O)N(C)C)C1,i,i,i,i
O=C1CC(c2ccco2)Cc2[nH]c(=O)c(-c3nc(-c4ccc(Cl)cc4)cs3)cc21 (stereo not given),i,34,i,i
COc1ccc(-n2c(SCC(=O)Nc3cc(Cl)ccc3C(=O)O)nc3ccccc3c2=O)cc1Cl,nt,39,93,nt
COc1ccc(CNC(=O)c2ccc(N3C(=O)[C@@H]4Cc5ccccc5CN4C3=O)cc2)cc1OC,i,i,i,i
Cc1nc(-c2cccc(C(=O)O)c2)cc(C2CCN(S(C)(=O)=O)CC2)n1,i,i,i,i
Cc1c(C)n(-c2ccccc2)c2ncn(CC(=O)NCc3cccc(F)c3)c(=O)c12,i,45.2,i,34.0
Cc1ncc(-c2cncc(CC3CCCN(C(=O)c4ccncc4)C3)n2)n1C (stereo not given),i,i,i,i
CCCc1cc(=O)n2[nH]c(-c3ccccc3)cc2n1,i,i,i,i
CN1CCCCC(C2CCN(C(=O)Cn3nnc4ccccc43)CC2)C1=O (stereo not given),i,i,i,i
COc1ccc(C(=O)Nc2cc(OC)c(NC(=O)CN3CCOCC3)cc2OC)cc1,i,58.2,i,i
Cc1c(C)n(-c2ccc(Br)cn2)c2ncnc(NCCCO)c12,i,i,i,59.5
SMILES,USP28 block,USP8 block,USP17 block,USP30 block
CCc1cc(C(=O)c2ccc(OC)cc2)c(NC(=O)CCC(=O)O)s1,i,i,i,30.6
FC(F)(F)c1cccc(-c2ccc(CNCCCN3CCOCC3)o2)c1,i,i,i,i
CCCCCCCCCCCC[C@@]1(C(=O)O)OC(=O)[C@@H](O)[C@@]1(O)C(=O)O,i,i,i,41
O=S(=O)(Nc1ccccc1Cc1ccccc1)c1ccc(F)cc1,i,i,36.0,38.2
CCCCCCCc1cc(O)cc(OC(=O)c2c(CCCCCCC)cc(O)cc2O[C@H]2O[C@H](C(O)CO)[C@@H](O)[C@@H]2O)c1 (stereo not given in full),83.0,i,39.6,i
CCCC(C(=O)Nc1cccc(OC)c1)N1Cc2ccccc2C1=O (stereo not given),i,i,i,i
CN(C1CCCCC1)S(=O)(=O)N1CCCC(C(=O)NCc2ccc3c(c2)OCO3)C1 (stereo not given),i,i,i,i
Cn1cc(C(=O)N[C@@H]2C[C@H](O)[C@@H](N3CCc4ccccc4C3)[C@@H]2O)cn1,i,i,i,i
Cc1cccc(C(=O)Nc2cc(C(C)(C)C)on2)c1,i,i,i,i
COc1ccccc1N(CC(=O)NCc1ccc(F)cc1)C(=O)CCC(=O)Nc1ccccn1,i,i,i,35
COc1ccc(CN2C(=O)N(Cc3ccccc3)c3ccccc3S2(=O)=O)cc1,i,i,i,i
Cc1ccc(C(=O)Nc2ncnc3oc(-c4ccccc4)c(-c4ccccc4)c23)cc1,i,61.0,i,i
COc1ccc2c(c1)C[C@@H](c1cccnc1)N[C@H]2c1cccnc1,i,41.1,i,i
